These results are taken from the supplement of paper PMC6288085.

Structures are written as SMILES. Where a name gives a salt, the structure may show the parent alone. ± gives the uncertainty stated by the source.

The test system of the assay is Caenorhabditis elegans N2. Description: food intake (mean delta OD600 / animal over 72 h) with 50 uM loxapine co-treatment (OD600 units per animal); higher = more food eaten (less suppression of loxapine-induced hyperphagia). Conditions: first compound 33 µM, loxapine concentration 50 µM. How it is done: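 C. elegans N2 adults (FUDR-sterilised, day 1) in 96-well plates fed gamma-irradiated bacteria. Each library drug (MedChemExpress FDA-approved library) at 33 uM was combined with loxapine at 50 uM. Food intake was measured as bacterial clearance: the change in OD600 from day 1 to 72 h, normalised per animal (mean over 14-21 wells of about 10-12 worms). Drugs flagged for bacterial lysis or sickness were excluded by the authors.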
For `CN(Cc1cnc2nc(N)nc(N)c2n1)c1ccc(C(=O)N[C@@H](CCC(=O)O)C(=O)O)cc1` [methotrexate] + CN1CCN(C2=Nc3ccccc3Oc3ccc(Cl)cc32)CC1 [loxapine], the food intake was 0.0222 ± 0.0022.

As for `CC(=O)Nc1ncc([N+](=O)[O-])s1` [nithiamide] + CN1CCN(C2=Nc3ccccc3Oc3ccc(Cl)cc32)CC1 [loxapine], the food intake is 0.0244 ± 0.0027.

With `NC(=O)c1ncn([C@@H]2O[C@H](CO)[C@@H](O)[C@H]2O)n1` [ribavirin] + CN1CCN(C2=Nc3ccccc3Oc3ccc(Cl)cc32)CC1 [loxapine], the food intake came out at 0.0212 ± 0.0037.

For the compound `CCOC(=O)c1c(CSc2ccccc2)n(C)c2cc(Br)c(O)c(CN(C)C)c12` [arbidol (hydrochloride)] + CN1CCN(C2=Nc3ccccc3Oc3ccc(Cl)cc32)CC1 [loxapine], the food intake was found to be 0.0227 ± 0.0057.

As to `Cc1[nH]c(=O)c(C#N)cc1-c1ccncc1` [milrinone] + CN1CCN(C2=Nc3ccccc3Oc3ccc(Cl)cc32)CC1 [loxapine], the food intake came to 0.0238 ± 0.0035.

In the case of `C#C[C@]1(O)CC[C@H]2[C@@H]3CCc4cc(OC)ccc4[C@H]3CC[C@@]21C` [mestranol] + CN1CCN(C2=Nc3ccccc3Oc3ccc(Cl)cc32)CC1 [loxapine], the food intake amounted to 0.0204 ± 0.0018.

On to `CN1C(=O)C[C@@H](C(=O)N[C@@H](Cc2c[nH]cn2)C(=O)N2CCC[C@H]2C(N)=O)NC1=O` [taltirelin] + CN1CCN(C2=Nc3ccccc3Oc3ccc(Cl)cc32)CC1 [loxapine], for which the food intake worked out at 0.022 ± 0.0034.

For the compound `O=C(c1cc(Cc2n[nH]c(=O)c3ccccc23)ccc1F)N1CCN(C(=O)C2CC2)CC1` [olaparib] + CN1CCN(C2=Nc3ccccc3Oc3ccc(Cl)cc32)CC1 [loxapine], the food intake stood at 0.0205 ± 0.005.

In the case of `CC(=O)O[C@H]1CC[C@H]2[C@@H]3CCc4cc(O)ccc4[C@H]3CC[C@]12C` [b-estradiol 17-acetate] + CN1CCN(C2=Nc3ccccc3Oc3ccc(Cl)cc32)CC1 [loxapine], the food intake worked out at 0.0213 ± 0.0046.

In the case of `Nc1nc(/C(=C/CC(=O)O)C(=O)N[C@@H]2C(=O)N3C(C(=O)O)=CCS[C@H]23)cs1` [ceftibuten (dihydrate)] + CN1CCN(C2=Nc3ccccc3Oc3ccc(Cl)cc32)CC1 [loxapine], the food intake amounted to 0.0192 ± 0.0055.

Consider `C#C[C@]1(O)CC[C@H]2[C@@H]3CCC4=CC(=O)CC[C@@H]4[C@H]3C(=C)C[C@@]21CC` [etonogestrel] + CN1CCN(C2=Nc3ccccc3Oc3ccc(Cl)cc32)CC1 [loxapine], for which the food intake was found to be 0.0244 ± 0.012.

With `O=P(O)(O)C(O)(Cn1ccnc1)P(=O)(O)O` [Zoledronic acid (monohydrate)] + CN1CCN(C2=Nc3ccccc3Oc3ccc(Cl)cc32)CC1 [loxapine], the food intake is 0.0237 ± 0.003.

In the case of `Fc1ccc([C@@H]2CCNC[C@H]2COc2ccc3c(c2)OCO3)cc1` [paroxetine (hydrochloride)] + CN1CCN(C2=Nc3ccccc3Oc3ccc(Cl)cc32)CC1 [loxapine], the food intake stood at 0.0221 ± 0.0043.

As to `CC(=O)NCCCS(=O)(=O)O` [Acamprosate (calcium)] + CN1CCN(C2=Nc3ccccc3Oc3ccc(Cl)cc32)CC1 [loxapine], the food intake is 0.023 ± 0.0036.

As for `CC(=O)C1C(=O)C=C(C)OC1=O` (stereo unspecified) [dehydroacetic acid] + CN1CCN(C2=Nc3ccccc3Oc3ccc(Cl)cc32)CC1 [loxapine], the food intake came out at 0.0214 ± 0.0043.

Take `C1CCN2C[C@@H]3C[C@@H](CN4CCCC[C@@H]34)[C@H]2C1` [(-)-sparteine (sulfate pentahydrate)] + CN1CCN(C2=Nc3ccccc3Oc3ccc(Cl)cc32)CC1 [loxapine]: the food intake turned out to be 0.0235 ± 0.0013.

Take `CC=CC(=O)N(CC)c1ccccc1C` [crotamiton] + CN1CCN(C2=Nc3ccccc3Oc3ccc(Cl)cc32)CC1 [loxapine]: the food intake turned out to be 0.0223 ± 0.002.

With `O=C1CC2(CCCC2)CC(=O)N1CCCCN1CCN(c2ncccn2)CC1` [buspirone (hydrochloride)] + CN1CCN(C2=Nc3ccccc3Oc3ccc(Cl)cc32)CC1 [loxapine], the food intake is 0.0245 ± 0.0044.

On to `Nc1ccc(S(=O)(=O)c2ccc(N)cc2)cc1` [dapsone] + CN1CCN(C2=Nc3ccccc3Oc3ccc(Cl)cc32)CC1 [loxapine], for which the food intake stood at 0.0216 ± 0.006.

For `CN1CCCC(n2nc(Cc3ccc(Cl)cc3)c3ccccc3c2=O)CC1` (stereo unspecified) [azelastine (hydrochloride)] + CN1CCN(C2=Nc3ccccc3Oc3ccc(Cl)cc32)CC1 [loxapine], the food intake was determined as 0.0226 ± 0.0035.

For the compound `N[C@@H]1CCCCN(c2c(F)cc3c(=O)c(C(=O)O)cn(C4CC4)c3c2Cl)C1` [besifloxacin (hydrochloride)] + CN1CCN(C2=Nc3ccccc3Oc3ccc(Cl)cc32)CC1 [loxapine], the food intake was determined as 0.0227 ± 0.0056.
